Rows were chosen to be rich in hits. Some 3.2% of all compounds tested hit in one or more screens of this group.
PG9 binder: binders of HIV-1 gp120 antibody PG9, primary screen, biochemical, TR-FRET. HIV-1 gp120 / PG9 antibody interaction. TR-FRET gp120-PG9 antibody binding. inhibition, % at 6.7 µM. 360,000 tested, 0.43% active. AID 624416, 2012; in the data active = inhibition above about 8.5%
HGIII-sPLA2 inh: human group III sPLA2 inhibitors, primary screen, biochemical, QFRET, BODIPY PC-A2 liposome substrate; Group 3 secretory phospholipase A2 (Homo sapiens), Q9NZ20; AID 743126, 2013; inhibition, % at 12.2 µM; 370,000 tested, 0.56% active; QFRET BODIPY PC-A2 liposome hydrolysis, fluorescence;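 active = inhibition above mean plus 3 SD of compounds lying within the high and low control bounds, cut at about 19% in these data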;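 note: 0% = median of test compound wells and 100% = no enzyme DMSO wells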
Target sequence (Q9NZ20 whole entry, looked up): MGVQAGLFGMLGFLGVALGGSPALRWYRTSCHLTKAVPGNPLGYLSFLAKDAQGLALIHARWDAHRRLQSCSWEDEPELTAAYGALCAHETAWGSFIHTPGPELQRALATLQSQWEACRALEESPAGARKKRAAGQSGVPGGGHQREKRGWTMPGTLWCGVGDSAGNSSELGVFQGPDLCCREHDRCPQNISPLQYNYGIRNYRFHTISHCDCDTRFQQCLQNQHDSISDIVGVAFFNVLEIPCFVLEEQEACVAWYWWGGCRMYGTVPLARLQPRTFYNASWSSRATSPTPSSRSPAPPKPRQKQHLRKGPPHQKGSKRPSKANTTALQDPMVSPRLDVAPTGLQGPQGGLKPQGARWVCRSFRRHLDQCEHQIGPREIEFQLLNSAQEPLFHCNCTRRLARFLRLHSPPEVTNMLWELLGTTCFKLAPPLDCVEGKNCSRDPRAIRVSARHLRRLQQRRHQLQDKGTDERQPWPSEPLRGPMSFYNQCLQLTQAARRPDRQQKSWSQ
MsrA inhibitor: bovine MsrA enzyme inhibitors, primary screen, biochemical, absorbance, HTS; Methionine sulfoxide reductase A (Bos taurus); purified bovine MsrA, absorbance read-out; inhibition, % at 15.5 µM; 360,000 tested, 0.75% active; AID 651718, 2012; in the data active = inhibition above about 4.5%;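 note: 0% = vehicle wells with enzyme and 100% = reference inhibitor wells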
bovine MsrA act: bovine MsrA enzyme activators, primary screen, biochemical, absorbance, HTS. Methionine sulfoxide reductase A (Bos taurus). purified bovine MsrA, absorbance read-out. activation, % at 10.6 µM. 360,000 tested, 0.3% active. AID 602163, 2012; in the data active = activation above about 7.5%;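 note: 0% = vehicle and 100% = reference activator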
rCAG RNA binder: binders of r(CAG) RNA repeats, primary screen, biochemical, fluorescence. r(CAG) RNA repeat, TO-PRO-1 dye displacement fluorescence. inhibition, % at 3 µM. 370,000 tested, 1.3% active. AID 651821, 2012;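 active = inhibition above the plate cutoff, the mean of all test compounds on that plate plus 3 SD, cut at about 35% in these data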;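 note: 0% = DMSO alone and 100% = 100 µM mitoxantrone as full dye displacement; higher means more dye released from RNA so lower well fluorescence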
sPLA2 confirm: human group III sPLA2 inhibitors, confirmation, biochemical, QFRET, triplicate. 2,000 tested, 34% active. recombinant hGIII-sPLA2, BODIPY PC-A2 QFRET fluorescence. AID 743280, 2014. inhibition, % at 12.2 µM. shares compounds with HGIII-sPLA2 inh;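 active = mean inhibition across triplicates above the hit cutoff set in the earlier primary screen, cut at about 19% in these data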;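 note: 0% = enzyme with DMSO and 100% = DMSO wells lacking enzyme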
BODIPY interf: 535nm fluorescence optical interference, confirmation, artefact control for HGIII-sPLA2 inhibitor project, biochemical, QFRET. shares compounds with HGIII-sPLA2 inh. BODIPY FL product fluorescence interference. inhibition, % at 12.2 µM. 2,000 tested, 8.5% active. AID 743282, 2014;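 active = average inhibition above the solvent-only control mean plus 3 SD, cut at about 6% in these data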;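 note: 0% = DMSO with substrate plus product and 100% = DMSO with substrate alone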
BODIPY interf DR: 535nm fluorescence optical interference, dose response, artefact control for HGIII-sPLA2 inhibitor project, biochemical, QFRET. IC50, µM. 240 tested, under 10 active. BODIPY FL product fluorescence interference, cell-free. shares compounds with HGIII-sPLA2 inh;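 active = IC50 at or below 10 µM; inactive = IC50 above 10 µM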
* hit, by the source's call; x = not tested or not shown; ! = not confirmed by another sample.

SMILES | PG9 binder | HGIII-sPLA2 inh | MsrA inhibitor | bovine MsrA act | rCAG RNA binder | sPLA2 confirm | BODIPY interf | others
O=C(c1ccc(-c2cc(O)c3ncccc3c2)cc1)N1CCNCC1 | -2 | 23* | 0 | -2 | 2 | -11 | -22
O=C1c2ccccc2C(=O)c2c(NCCCN(CCO)CCO)cccc21 | -32 | 20* | 1 | -4 | 6 | 31* | -7 | BODIPY interf DR=>122
O=C(Nc1ccc(Cl)cc1)N1CCN(Cc2nc3ccccc3c(=O)[nH]2)CC1 | x | 3 | x | x | 3 | x | x
CCOC(=O)NN1C(=O)c2ccccc2NC1c1ccccc1 (stereo not given) | -1 | 30* | 0 | -5 | -1 | 1 | -7
Cc1ccc(-c2sc(C(=O)NN)c(C)c2C#N)cc1 | 0 | 24* | 0 | 0 | 10 | 13 | -2
O=C(Nc1ccc(COc2ccccc2)cc1)Oc1ccccc1N1CCOCC1 | -1 | 25* | 0 | -2 | 2 | 2 | -10
CN(C)c1ccc(Nc2ccc([N+](=O)[O-])cn2)cc1 | -17 | 39* | 2 | -7 | 4 | 44* | 6.5*
CC1CCc2c(sc(NC(=O)c3ccccc3C(=O)O)c2C#N)C1 (stereo not given) | -2 | -3 | 0 | -7 | -1 | x | x
Cc1nn(C)c(-c2n[nH]c(=S)n2-c2ccccc2)c1Cl | 6 | 26* | 0 | 7 | 3 | 24* | -3
Cc1ccc(NC(=O)CSc2nnc3c(n2)[nH]c2ccccc23)cc1 | 1 | -5 | 0 | -2 | 1 | x | x
CCC(=O)/C=C1/Sc2ccc(OC)cc2N1CCO | -5 | 2 | 4 | -5 | -4 | x | x
CCCC(C)(C)C(=O)N1CCC1(C)C(=O)Nc1cccc2ccccc12 (stereo not given) | -2 | 4 | 0 | -2 | -1 | x | x
Cc1occc1-c1nnc(SCC(=O)Nc2ccccn2)n1-c1ccccc1 | x | -6 | x | x | 1 | x | x
Cn1cccc1CC(=O)NNC(=S)Nc1ccc(Cl)cc1 | -2 | 24* | 0 | -5 | 15 | 27* | 2
Cc1ccc(C(=O)N(C)[C@H]2C[C@H]3c4[nH]c5c(-c6cccc(C)c6)cccc5c4CCN3C[C@H]2[C@H](C)O)cc1 | x | -1 | x | x | 4 | x | x
O=C(O)CCCNC(=O)C(c1ccccc1)c1ccccc1 | -2 | 21*! | 0 | -4 | 0 | -2 | -6
CCn1c(C)nc2cc(C(=O)NNC(=S)Nc3ccccc3OC)ccc21 | -2 | 10 | 0 | x | 8 | x | x
CCCCCN1CCCCC(NC(=O)c2ccc3ccccc3c2)C1=O (stereo not given) | x | -6 | x | x | -3 | x | x
CS(=O)(=O)Nc1ccc(C(=O)Nc2ccc(S(=O)(=O)Nc3nccs3)cc2)cc1 | -2 | -10 | 3 | -5 | 7 | x | x
CCCCC1=CC2=C(c3ccco3)C(=O)C(C)(OC(=O)c3ccc(OC)cc3)C(=O)C2=CN1CCCN(CC)CC (stereo not given) | 2 | 10 | 2 | -3 | -3 | x | x
CSc1ccc(CNc2ccc(C)cc2)cc1 | 0 | 22* | 0 | -3 | -3 | 16 | 4
Cc1ccc(C(=O)Nc2ccc3ccccc3c2)cc1 | 0 | 7 | 0 | -3 | 1 | x | x
Nc1[nH]n(-c2ccccc2)c(=O)c1N=Nc1ccc2c(c1)OCO2 | -7 | 21* | 1 | -2 | 7 | 27* | 6
COc1ccc(C(=O)NC(Oc2ccccc2)C(Cl)(Cl)Cl)cc1 (stereo not given) | 1 | 21* | 1 | -12 | -5 | 14 | -1
Cc1cn2c(N)c(/C=C3\C=Nc4ccccc43)c(=O)nc2s1 | -1 | -12 | -1 | -2 | 25 | x | x
SMILES | PG9 binder | HGIII-sPLA2 inh | MsrA inhibitor | bovine MsrA act | rCAG RNA binder | sPLA2 confirm | BODIPY interf | others
COc1ccc(CN2CCc3c([nH]c4ccccc34)C2)cc1Br | 0 | 27* | 0 | -2 | -2 | 8 | -6
CN(Cc1ccc(OC(F)F)cc1)C(=O)c1cccc(S(=O)(=O)N2CCN(Cc3ccccc3)CC2)c1 | 1 | -14 | 0 | -1 | -2 | x | x
N#Cc1sc2nc3c(c(-c4ccco4)c2c1N)CCCC3 | 1 | -6 | 0 | -4 | 3 | x | x
COc1ccc(-n2c(SCC(=O)Nc3ccccc3-c3ccccc3)nnc2-c2ccccn2)cc1 | x | 5 | x | x | 4 | x | x
O=C(O)C1CSC2c3ccccc3C(=O)N12 (stereo not given) | 0 | 20* | 1 | -2 | 0 | 3 | -5
CCOC(=O)[C@]12CCCCC/C=C\1N(Cc1ccc(OC)cc1)C(=O)[C@H]2CC(=O)NCc1cccs1 | x | -9 | x | x | 1 | x | x
Cc1ccc(Cc2c(-c3ccc(C#N)cc3)nc3ccc(Br)cn23)cc1 | 6 | -9 | 0 | -3 | 15 | x | x
CCOC(=O)c1c(NC(=O)Nc2ccc(Cl)cc2)sc(C)c1C | 0 | -2 | 0 | -1 | 3 | x | x
O=S1(=O)c2ccc(N3CCCC3)cc2Oc2ccccc2CN1Cc1cn(Cc2ccc(F)cc2)nn1 | x | 9 | x | x | 13 | x | x
O=C(N/N=C/c1c(O)ccc2ccccc12)c1ccc(CO)nc1 | -2 | 25* | 2 | -2 | 11 | 12 | -6
CCOc1nc(-c2ccc(Cl)cc2)nc2ccccc12 | 2 | 25* | -1 | 3 | -3 | -2 | 1
COc1cccc(/C=C2\CC3(OC(=O)c4ccccc4)CCCN2C3)c1 (stereo not given) | x | -5 | x | x | -1 | x | x
COC[C@@H]1CCCN1c1ccc2c(c1)O[C@@H]1CCN(C1)S2(=O)=O | x | 5 | x | x | 0 | x | x
CN1c2ccccc2Sc2cc(N)ccc21 | 1 | 21* | 1 | -8 | 5 | 36* | 11*
CC(CCC(=O)Nc1nncs1)C(=O)O (stereo not given) | 1 | 20* | 0 | -1 | 2 | 0 | 3
CCOC(=O)NC(NC(=S)Nc1ccc(OCC)cc1)C(Cl)(Cl)Cl (stereo not given) | -1 | 24* | 0 | -3 | 1 | 9 | -5
CCCCNC(=S)NNC(=O)c1ccc(Br)o1 | -1 | 30* | 1 | -5 | -5 | 31* | 3 | BODIPY interf DR=>122

Screening results as filed in PubChem BioAssay.
